Source: PubChem (several laboratories)
DAX1 inh-1: inhibits human nuclear receptor DAX1. P51843. HEK293 Gal4-DAX1 luciferase reporter, luminescence. inhibition, % at 6.75 µM. actives 0.99% (n = 340,000). AID 504766;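 active = inhibition above the mean over all tested compounds plus 3 SD, cut at about 4.2% in these data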;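 also: 0% = DAX1-transfected cells with DMSO and 100% = empty-vector control cells with DMSO; inhibition shows as a rise in luminescence from relieved DAX1 repression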
Target sequence (P51843 207-470 limits assumed): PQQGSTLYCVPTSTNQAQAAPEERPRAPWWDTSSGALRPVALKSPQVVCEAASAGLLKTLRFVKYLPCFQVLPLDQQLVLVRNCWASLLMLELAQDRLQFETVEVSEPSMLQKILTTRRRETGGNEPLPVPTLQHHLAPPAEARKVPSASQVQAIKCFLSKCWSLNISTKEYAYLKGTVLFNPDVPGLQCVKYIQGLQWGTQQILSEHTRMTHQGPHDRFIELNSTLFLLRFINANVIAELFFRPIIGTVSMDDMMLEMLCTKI
DAX1 inh-2: inhibitors of DAX1 repression of SF-1 activated StAR promoter; HEK293T StAR-luciferase reporter, SF-1/DAX-1 repression relief; inhibition, % at 6.8 µM; actives 1.1% (n = 370,000); AID 652010;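 active = inhibition above the mean over all tested compounds plus 3 SD, cut at about 3.6% in these data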;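 also: 0% = DAX-1 cells with DMSO and 100% = cells lacking DAX-1 with DMSO; higher inhibition means more luminescence from relief of DAX-1 repression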
hgDAF-12 ag: agonists of H. glycines DAF-12 nuclear receptor; activation, % at 6.8 µM; HEK293 GAL4-hgDAF12 UAS-luciferase reporter, agonist luminescence; normalized to butyrate control; actives 1.8% (n = 370,000);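 active = activation above a cutoff set at the mean of all screened compounds plus 3 SD, cut at about 10% in these data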;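 also: 0% = DMSO wells and 100% = sodium butyrate wells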
PolyA inh: blocks polyadenylation in yeast reporter cells; S. cerevisiae SKY197-pL101 polyadenylation reporter, beta-gal luminescence; efflux-impaired pdr1/pdr3 knockout yeast; score 100 = 6 SD above DMSO; activity score, % at 12 µM; actives 0.02% (n = 300,000); AID 1875;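 active = lowest replicate activity score at least 50, where 100 means six control SD above control mean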;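 also: yeast exposed to compound for 9 h at 30 °C; higher score means more reporter readthrough which indicates perturbed polyadenylation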
hcDAF-12 act: H. contortus DAF-12 activation, primary screen; actives 1.4% (n = 370,000); AID 652067; HEK293 hcDAF-12 lit1-tk-luc reporter, luminescence; 0% DMSO, 100% Δ7-dafachronic acid; activation, % at 6.8 µM;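 active = activation above the mean of all tested compounds plus 3 SD, cut at about 5.5% in these data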;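 also: 100% = response to 3 µM Δ7-dafachronic acid high control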
ssDAF12 agonist: S. stercoralis DAF-12 activation, primary screen; actives 1% (n = 370,000); activation, % at 6.8 µM; HEK293 ssDAF-12/GRIP1 lit1-tk-luc reporter, luminescence; % of 3 µM dafachronic acid response;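 active = activation above the mean over all tested compounds plus 3 SD, cut at about 0.9% in these data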;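 also: 0% = DMSO-only wells and 100% = 3 µM delta7-dafachronic acid wells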
The depositor's hits bear a star; x = no result shown. In the library only some 4.1% were active in any assay of this set; here they are far more common.

SMILES	DAX1 inh-1	DAX1 inh-2	hgDAF-12 ag	PolyA inh	hcDAF-12 act	ssDAF12 agonist
CC1(C)CC(=O)c2sc(N3CCCCC3)nc2C1	3	1	4	9	1	0
CC(=O)Nc1ccccc1C(=O)C(=O)Nc1ccc(C)c(C)c1	3	2	11*	-4	0	-1
CCCn1c(C2CCCN2c2nc(-c3cccc(Br)c3)cs2)nc2ccccc21 (stereo not drawn)	0	0	1	-15	-1	-1
Cc1noc(NS(=O)(=O)c2ccc(N/C=C\C(=O)c3ccncc3)cc2)c1C	2	1	0	-21	-1	-1
CCOC(=O)C1=C(C(=O)OCC)C2N(Cc3ccc(C#N)cc3)c3ccccc3[C@@]23C[C@@H](C(=O)OC)N(S(=O)(=O)c2ccc(C#N)cc2)C3=N1 (stereo partly drawn)	x	0	0	x	-1	-1
O=c1c(Br)c(N2CCOCC2)cnn1-c1ccccc1	2	2	3	1	3	-1
CSc1ncccc1C(=O)Nc1ccc2nc(C)sc2c1	1	2	4	-1	0	-1
O=C(N/N=C\c1ccc(COc2ccc([N+](=O)[O-])cc2)o1)c1ccc(Cl)cc1	0	0	3	-2	0	-1
Cc1ccc(S(=O)(=O)N2CC[C@@]3(Cc4ccccc4)Cc4ccccc4C[C@@H]23)cc1	x	x	0	x	0	-2
CC(NC(=O)NNC(N)=S)(C(F)(F)F)C(F)(F)F	3	0	0	16	-1	-2
COCC(=O)NNC(=O)c1ccccc1OC	-1	0	1	-6	3	0
COc1ccc(C(C(=O)N(C)C2CCCC2)N(Cc2ccc(F)cc2)C(=O)c2ncn[nH]2)cc1OC (stereo not drawn)	x	0	-1	x	-1	-1
Cc1cccc(-c2nc(NCCCN(C)C)c3ccccc3n2)c1	0	0	0	-5	1	1.1*
COc1ccc(NC(=O)C(=O)NCCN2CCN(C(=O)c3ccc(C)cc3)CC2)cc1	1	0	-1	3	-3	1.2*
S=c1[nH]nc(-c2n[nH]c3c2CCC3)n1N=Cc1ccc(Br)s1	x	0	-3	x	-1	-2
NC(=O)c1cccc(C(N)=O)n1	6.1*	0	2	-21	-1	-2
Cc1ccc(Nc2ncnc(Cl)c2N)cc1	1	0	3	x	-1	-1
CCC[C@H]1[C@@H](OC(=O)NCc2cccc(Cl)c2)CC[C@@]23CCCN2C(=O)CCC[C@@H]13	x	x	2	x	-4	-2
COc1ccc(CNC(=O)N(C)C[C@@H]2OCc3ccccc3-c3c(n(C)c4ccccc34)C(=O)N([C@@H](C)CO)C[C@@H]2C)cc1	x	-1	-2	x	-2	-1
COC(=O)c1cc2c(c3c4ccccc4n(S(C)(=O)=O)c13)C(=O)N(Cc1ccccc1)C2	x	-1	3	x	2	2.8*
Cc1cc(C(=O)Nc2cccc(C(=O)O)c2)oc1C	-4	3	10*	22	5	0
O=[N+]([O-])c1nn(-c2ccc(Cl)cc2)n(O)c1=NCc1ccccc1	5.0*	0	3	-3	-2	-1
Cn1nc(NC(=O)C(F)(F)F)c2ncc(-c3ccc(Cl)cc3)nc21	4.2*	0	6	1	-1	-1
O=C(NC(=S)N1CCCc2ccccc21)c1ccc(Br)cc1	0	0	3	29	5.9*	-1
CN(C)C(CNC(=O)CCc1nc2ccccc2s1)c1ccccc1 (stereo not drawn)	5.5*	0	-2	-13	-2	0
SMILES	DAX1 inh-1	DAX1 inh-2	hgDAF-12 ag	PolyA inh	hcDAF-12 act	ssDAF12 agonist
Cc1ccc(C(=O)Nc2ccc(Nc3ccccc3)cc2)c(Cl)c1	-1	0	1	3	-2	2.0*
O=C(c1cc2ccccc2oc1=O)N(Cc1cccs1)C1CCS(=O)(=O)C1 (stereo not drawn)	1	1	7	8	5.8*	1
O=C(O)CSc1c[nH]c2ccccc12	1	0	7	8	4	0
CCOC(=O)c1oc2ccc(CNCCO)c(Cl)c2c1C	2	3	8	12	6.1*	0
Cc1ccccc1CNC(=O)C1C2C=CC3(CN(Cc4ccccc4)C(=O)C13)O2 (stereo not drawn)	x	0	1	x	1	-1
Oc1cccc(N2CCN(c3cccc(O)c3)CC2)c1	x	1	9	x	2	0.9*
COC(=O)Nc1nnc(/C=C/c2ccccc2)s1	0	2	3	0	3	0
Cc1ccc(Nc2nc(N)nc(CSc3nccn3C)n2)cc1	1	3	11*	14	5	0.9*
Cc1cc(OC(C)C(=O)NCC2CCC(C(=O)O)CC2)c2c(C)c(Cc3ccccc3)c(=O)oc2c1 (stereo not drawn)	6.6*	1	-3	5	-1	-1
CCNC(=S)N1CCC(n2cnc3ccccc32)CC1	4.6*	0	-3	7	1	-2
COC(=O)c1cc2c(c3c4cc(F)ccc4n(S(=O)(=O)c4ccccc4)c13)C(=O)N(Cc1ccccc1)C2	x	-1	0	x	0	-1
Nc1nc2n(n1)C(=O)CC(c1ccccc1)N2 (stereo not drawn)	0	3.7*	-6	8	-1	-2
CC(=O)Nc1cccc2c1C(=O)N(c1ccc(C)cc1)C2=O	0	2	2	12	6.0*	0
C(=Cc1cnnc2ccccc12)c1ccccc1	2	2	13*	x	3	1
Cc1ccn2cc(-c3ccc(NS(=O)(=O)c4ccccc4)cc3)nc2c1	0	0	7	-1	-3	-1
OC1(c2cccc(C(F)(F)F)c2)CCN(CCN2CCCCC2)CC1	2	0	0	5	0	1.6*
CCCOc1ccc(-c2nnc(-c3cccs3)o2)cc1	2	2	10*	-17	4	0
COc1cc(C(=S)N2CCOCC2)cc(OC)c1OC(=O)c1ccc(F)cc1	0	0	0	8	-1	-1
CCOC(=O)/C(C#N)=C/Nc1ccccc1OC(F)(F)F	x	-1	2	21	-1	1.5*
O=S1(=O)c2ccc(N3CCCC3)cc2Oc2ccccc2CN1Cc1cn(Cc2ccc(F)cc2)nn1	x	-1	-4	x	-2	-1
O=C(O)c1ccc2c(c1)C(=O)N(CCc1c[nH]c3ccccc13)C2=O	1	0	3	-3	5.8*	0
CC(C)(C)OC(=O)N/N=C/c1cccc([N+](=O)[O-])c1	2	4.4*	11*	-23	4	0
O=C(NCCc1ccc([N+](=O)[O-])cc1)c1ccccc1	1	0	3	6	0	-2
